# Reference: the supplement of paper PMC10338343
# ± gives the standard deviation.
# Legend:
# [1] = tested on: MILI (PIWIL2) piRISC loaded with L1MC piRNA (26 nt); experiment: pre-steady-state target cleavage rate (min^-1); guide: L1MC piRNA 5'p-UAACUAAAUACUAUGCAAGCUGUAGG; higher = faster piRNA-guided slicing of the target
# Summary of the method: (§1)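 Cleave-'n-Seq used a transcribed, DNA-blocked target RNA library at 0.1 nM and active affinity-purified piRISC with one synthetic guide at 1 nM, with or without 500 nM GTSF1 partner protein, in HEPES–potassium acetate buffer at 33 °C for 0–8 or 0–960 min. Uncleaved targets were sequenced and normalised to depth and to weakly complementary targets, and three trials were pooled with k3 capped at 0.0001 min^-1. The pre-steady-state cleavage rate was estimated by a burst-and-steady-state fit.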
# [2] = tested on: EfPiwi piRISC loaded with L1MC piRNA (26 nt); experiment: pre-steady-state target cleavage rate (min^-1); auxiliary factor: 500 nM Ephydatia muelleri Gtsf1; guide: L1MC piRNA 5'p-UAACUAAAUACUAUGCAAGCUGUAGG; MIWI and MILI are mouse PIWI proteins and EfPiwi is from a freshwater sponge; tags in brackets are library labels; higher = faster piRNA-guided slicing of the target
# Summary of the method: as §1
# [3] = auxiliary factor: 500 nM mouse GTSF1
# [4] = auxiliary factor: none (no GTSF1)
Sequence,"pre-steady-state target cleavage rate [1, 3]","pre-steady-state target cleavage rate [1, 4]",pre-steady-state target cleavage rate [2]
UCCUGCUACAGCUUGCAUGGUAUUUAGUUA,0.334 ± 0.018,0.0121 ± 0.0029,0.0201 ± 0.0061
UCCUGGAUGUCUUUGCAUAGUAUUUAGUUA,0.119 ± 0.015,0.0125 ± 0.0027,0.00871 ± 0.0039
UCCUGGAUCAGCUUGCAAAGUAUUUAGUAA,0.12 ± 0.0069,0.00426 ± 0.0026,0.00607 ± 0.0027
UCCUGCUACACCUUGCUUAGUAUUUAGUUA,0.2 ± 0.017,0.00572 ± 0.0028,0.00903 ± 0.0035
UCCUCCUACAGGUUGCAAAGUAUUUAGUUA,0.142 ± 0.0086,0.00921 ± 0.002,0.0547 ± 0.011
UCCUGGAUGUCCUUGCAUAGUAUGUUAGUUA,0.0434 ± 0.0088,0.00471 ± 0.0025,0.00355 ± 0.0035
UCCUGGAUGUGACUUGCAUAGUAUUUAGUUA,0.114 ± 0.019,0.00737 ± 0.0028,0.00497 ± 0.0028
UCCUGGAUCUGCUUGCAUACUAUUUAGUUA,0.055 ± 0.0088,0.0043 ± 0.0023,0.00859 ± 0.0023
UCCUGGAUCAGCUUGCAGAGUAUUUAGUUA,0.111 ± 0.015,0.00641 ± 0.002,0.00715 ± 0.0022
UCCUGGUACACCUUGCAUAGUAAUUAGUUA,0.491 ± 0.14,0.00374 ± 0.0032,0.00464 ± 0.0027
UCCUGGAUCAACUUGCAUAGUAUUUAGUUA,0.265 ± 0.017,0.00729 ± 0.0025,0.0635 ± 0.018
UCCUGGAACAGUUUGCAUAGUAUUUAGUUA,0.285 ± 0.014,0.00997 ± 0.0019,0.0565 ± 0.013
UCCUGGUACAGCUAGCAUAGUAAUUAGUUA,0.236 ± 0.041,0.00483 ± 0.0027,0.00407 ± 0.0023
UCCUGGAACAGCUUCCAAAGUAUUUAGUUA,0.137 ± 0.015,0.00525 ± 0.0018,0.00262 ± 0.0019
UCCUGGAACAGCUUGCAUAGUAUUAGUUA,0.199 ± 0.016,0.0037 ± 0.0023,0.00229 ± 0.0021
UCCUGGAACUGCUUGCAUAGUAUUUAGUUA,0.228 ± 0.016,0.00612 ± 0.002,0.0203 ± 0.006
UCCUGCAACAGCUUGCAUAGUAAUUAGUUA,0.34 ± 0.025,0.00709 ± 0.0027,0.00951 ± 0.0021
UCCUGGAACAGCUUGCAUAGUAUGUAGUUA,0.206 ± 0.034,0.00343 ± 0.003,0.00302 ± 0.0021
UCCUGGAACACGAUGCAUAGUAUUUAGUUA,0.14 ± 0.017,0.00495 ± 0.0023,0.00377 ± 0.0016
UCCUGGAUGAGCAUGCAUUGUAUUUAGUUA,0.0714 ± 0.013,0.00843 ± 0.003,0.00289 ± 0.0022
UCCUGGUUCAGCUUGCAUAGUUUUUAGUUA,0.0483 ± 0.013,0.0081 ± 0.0027,0.00498 ± 0.0023
UCCUGGAAAAGCUUGCAUAGUAUUUAGUUA,0.249 ± 0.019,0.00809 ± 0.0029,0.0119 ± 0.0039
UCCUGCUACAGCAUGCAUAGUAUUUAGUUA,0.353 ± 0.022,0.00853 ± 0.003,0.0124 ± 0.0037
UCCUCGCUACAGCUUGCAUAGUAUUUAGUUA,0.276 ± 0.02,0.00839 ± 0.0032,0.0505 ± 0.017

Sequence,"pre-steady-state target cleavage rate [1, 3]","pre-steady-state target cleavage rate [1, 4]",pre-steady-state target cleavage rate [2]
UCCUGGAUGAGCUUGCAUAGUAUUAUAGUUA,0.185 ± 0.022,0.00494 ± 0.0026,0.0159 ± 0.0056
UCCUCCUACAUGCUUGCAUAGUAUUUAGUUA,0.149 ± 0.018,0.0058 ± 0.002,0.00449 ± 0.0018
UCCUGGAACAGCAUGCAUAGUUUUUAGUUA,0.0418 ± 0.011,0.00553 ± 0.0023,0.00387 ± 0.0016
UCCUCCUACAGCUUGUAUAGUAUUUAGUUA,0.305 ± 0.018,0.00822 ± 0.0025,0.143 ± 0.033
UCCUCCUACAGCUUGCAUAGUAUUUAGGUUA,0.251 ± 0.045,0.00312 ± 0.0031,0.00552 ± 0.0017
UCCUCCUUACAGCUUGCAUAGUAUUUAGUUA,0.301 ± 0.014,0.011 ± 0.0028,0.117 ± 0.03
UCCUGGUACAGGUUGCAUAGUAUUAAGUUA,0.326 ± 0.072,0.00893 ± 0.0037,0.00485 ± 0.0027
UCCUCCAACAGCUUGCAUAGUAUUUAGUAA,0.232 ± 0.02,0.00476 ± 0.0022,0.00668 ± 0.0028
UCCUGGAACAGGUUGCAUAGAAUUUAGUUA,0.0524 ± 0.011,0.0038 ± 0.002,0.00258 ± 0.0014
UCCUGGAUGAGCUUGCAUAGUGUUUAGUUA,0.117 ± 0.016,0.00732 ± 0.0031,0.00987 ± 0.0028
UCCUGGAUCUGCUUGCAUAGUAUUAAGUUA,0.204 ± 0.019,0.00478 ± 0.0026,0.00735 ± 0.0037
UCCUGGAUCAGCUUGGAAAGUAUUUAGUUA,0.0767 ± 0.01,0.00552 ± 0.0021,0.00365 ± 0.0033
UCCUGGAUGUGCUUGCAUAGUAUUUAGUAA,0.246 ± 0.031,0.00665 ± 0.0025,0.00442 ± 0.002
UCCUCCUACAGCAUGCAUAGUAUUUACUUA,0.16 ± 0.022,0.00307 ± 0.0026,0.00211 ± 0.0017
UCCUGGUACAGCUUGCAUAGUAUUUAGUGA,0.129 ± 0.021,0.00389 ± 0.0025,0.00447 ± 0.0018
UCCUGGAUGUCGAUGCAUAUUAUUUAGUUA,0.016 ± 0.0043,0.00389 ± 0.0019,0.0047 ± 0.0036
UCCUGGAUCACGUUGCAUAGUAUUUAGAAA,0.128 ± 0.022,0.00275 ± 0.0027,0.00652 ± 0.0044
UCCUGGAACUGCUUGCAUAGUAAUUAGUUA,0.159 ± 0.012,0.00625 ± 0.0021,0.0039 ± 0.0028
UCCUCCUACACCUUGCAUAGUAUUUAGUAA,0.226 ± 0.037,0.0033 ± 0.0026,0.00625 ± 0.003
UCCUCCUUCAGCUUGCAAAGUAUUUAGUUA,0.162 ± 0.015,0.00632 ± 0.0021,0.0828 ± 0.021
UCCUGGAUGAGCUUGCAUAGUAUUUAGUUA [g2:g21:cont:t1A],0.244 ± 0.014,0.0101 ± 0.0024,0.0338 ± 0.0087
UCCUGGAACAGCUUGCAAAGUAUUUAGUUA,0.135 ± 0.0089,0.00796 ± 0.0019,0.0333 ± 0.0089
UCCUGGAUCAGCUUGCAUAGUUUUAAGUUA,0.0366 ± 0.008,0.00531 ± 0.0024,0.00285 ± 0.0028
UCCUGGUACAGCCUUGCAUAGUAUUUAGUUA,0.198 ± 0.02,0.0147 ± 0.0051,0.0209 ± 0.0073
